In PubChem BioAssay (Tox21):
Results filed as inconclusive are left out. Active and inactive are the calls of the source. Unless noted, calls come from the whole dose curve; as a rule, active = well fitted curve in the direction sought with a large enough effect in the repeat runs; inconclusive = weak or mixed curves; inactive = no such curve, though single readings can be large; an effect the other way counts as inactive or inconclusive.

Assays:
[1] = biological target: Estrogen receptor (Homo sapiens) (UniProt P03372); assay: qHTS assay to identify small molecule agonists of the estrogen receptor alpha (ER-alpha) signaling pathway in the presence of an antagonist (AID 1259383; calls by dose curve; note: top concentration of the series differs between compounds; nearly all actives have a fitted effect of over 15% in size)
Estrogen receptor (Homo sapiens), sequence (P03372 whole entry, looked up): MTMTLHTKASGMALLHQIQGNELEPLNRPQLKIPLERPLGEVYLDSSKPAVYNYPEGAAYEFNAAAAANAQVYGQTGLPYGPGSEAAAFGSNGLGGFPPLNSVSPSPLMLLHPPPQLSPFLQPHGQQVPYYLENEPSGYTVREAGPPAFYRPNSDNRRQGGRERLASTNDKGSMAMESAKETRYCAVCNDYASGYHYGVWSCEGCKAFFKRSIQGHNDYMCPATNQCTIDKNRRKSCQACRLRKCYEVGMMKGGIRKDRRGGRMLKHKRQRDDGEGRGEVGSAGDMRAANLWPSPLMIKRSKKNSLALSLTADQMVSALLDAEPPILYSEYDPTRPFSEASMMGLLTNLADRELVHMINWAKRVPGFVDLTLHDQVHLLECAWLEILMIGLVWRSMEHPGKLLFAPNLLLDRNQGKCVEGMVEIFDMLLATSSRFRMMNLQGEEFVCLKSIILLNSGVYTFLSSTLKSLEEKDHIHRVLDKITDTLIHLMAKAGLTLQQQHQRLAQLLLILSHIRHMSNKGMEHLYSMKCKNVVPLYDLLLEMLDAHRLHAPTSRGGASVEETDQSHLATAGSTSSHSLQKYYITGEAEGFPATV
Procedure, shortened: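 Stably transfected VM7Luc4E2 reporter cells, kept 5 days in charcoal-stripped serum, received ICI-182,780 at 10.0nM final before compound addition. Following 22hr incubation at 37C and 5% CO2, luciferase signal was read by luminescence.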

[2] = biological target: Thyrotropin receptor (Homo sapiens) (UniProt P16473); assay: qHTS assay to identify small molecule antagonists of the thyroid stimulating hormone receptor (TSHR) signaling pathway (AID 1259385; calls by dose curve; note: nearly all actives have a fitted effect of over 20% in size)
Thyrotropin receptor (Homo sapiens), sequence (P16473 whole entry, looked up): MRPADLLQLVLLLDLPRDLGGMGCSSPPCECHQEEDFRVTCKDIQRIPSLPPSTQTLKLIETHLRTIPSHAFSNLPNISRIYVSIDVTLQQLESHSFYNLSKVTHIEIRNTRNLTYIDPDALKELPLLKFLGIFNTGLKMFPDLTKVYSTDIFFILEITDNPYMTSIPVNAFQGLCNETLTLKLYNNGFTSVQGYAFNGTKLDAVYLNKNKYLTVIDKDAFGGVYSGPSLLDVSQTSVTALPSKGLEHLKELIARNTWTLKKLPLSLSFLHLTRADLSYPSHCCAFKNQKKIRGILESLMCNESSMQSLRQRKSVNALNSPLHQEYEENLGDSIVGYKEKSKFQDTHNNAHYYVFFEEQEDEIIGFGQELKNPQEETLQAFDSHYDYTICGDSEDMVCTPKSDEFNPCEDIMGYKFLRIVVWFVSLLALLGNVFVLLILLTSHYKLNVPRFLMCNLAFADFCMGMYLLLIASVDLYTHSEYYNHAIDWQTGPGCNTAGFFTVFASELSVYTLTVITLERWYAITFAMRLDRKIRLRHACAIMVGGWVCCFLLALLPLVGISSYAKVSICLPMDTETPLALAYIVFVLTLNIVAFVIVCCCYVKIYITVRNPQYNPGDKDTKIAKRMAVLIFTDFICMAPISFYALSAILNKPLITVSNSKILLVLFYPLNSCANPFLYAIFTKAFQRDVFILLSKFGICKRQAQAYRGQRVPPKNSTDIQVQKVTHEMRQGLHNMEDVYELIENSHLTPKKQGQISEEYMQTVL
Procedure, shortened: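 TSHR-HEK293 cells (800/well) plated 18 h, then compounds with Ro20-1724 and TSH at 1.5 ng/mL final, 30 min at room temperature. cAMP quantified by HTRF (cAMP-d2/anti-cAMP-cryptate, 1 h); 15 concentrations in triplicate.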

[3] = qHTS assay to identify small molecule agonists of the estrogen receptor alpha (ER-alpha) signaling pathway in the presence of an antagonist - cell viability counter screen (AID 1259386);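 note: series mostly up to about 92 µM; cells exposed to compounds for 22 h at 37 °C before the viability read; nearly all actives have a fitted effect of over 30% in size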
Procedure, shortened: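 Viability counter screen using VM7Luc4E2 (full-length ER-alpha, four ERE-luciferase). The cells were treated with compounds alongside ICI-182,780 10.0nM for 22hr, and live-cell protease fluorescence was quantified with CellTiter-Fluor.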

[4] = biological target: Progesterone receptor (Homo sapiens) (UniProt P06401); assay: qHTS assay to identify small molecule agonists of the progesterone receptor (PR) signaling pathway (AID 1346784; calls by dose curve; note: nearly all actives have a fitted effect of over 30% in size)
Progesterone receptor (Homo sapiens), sequence (P06401 whole entry, looked up): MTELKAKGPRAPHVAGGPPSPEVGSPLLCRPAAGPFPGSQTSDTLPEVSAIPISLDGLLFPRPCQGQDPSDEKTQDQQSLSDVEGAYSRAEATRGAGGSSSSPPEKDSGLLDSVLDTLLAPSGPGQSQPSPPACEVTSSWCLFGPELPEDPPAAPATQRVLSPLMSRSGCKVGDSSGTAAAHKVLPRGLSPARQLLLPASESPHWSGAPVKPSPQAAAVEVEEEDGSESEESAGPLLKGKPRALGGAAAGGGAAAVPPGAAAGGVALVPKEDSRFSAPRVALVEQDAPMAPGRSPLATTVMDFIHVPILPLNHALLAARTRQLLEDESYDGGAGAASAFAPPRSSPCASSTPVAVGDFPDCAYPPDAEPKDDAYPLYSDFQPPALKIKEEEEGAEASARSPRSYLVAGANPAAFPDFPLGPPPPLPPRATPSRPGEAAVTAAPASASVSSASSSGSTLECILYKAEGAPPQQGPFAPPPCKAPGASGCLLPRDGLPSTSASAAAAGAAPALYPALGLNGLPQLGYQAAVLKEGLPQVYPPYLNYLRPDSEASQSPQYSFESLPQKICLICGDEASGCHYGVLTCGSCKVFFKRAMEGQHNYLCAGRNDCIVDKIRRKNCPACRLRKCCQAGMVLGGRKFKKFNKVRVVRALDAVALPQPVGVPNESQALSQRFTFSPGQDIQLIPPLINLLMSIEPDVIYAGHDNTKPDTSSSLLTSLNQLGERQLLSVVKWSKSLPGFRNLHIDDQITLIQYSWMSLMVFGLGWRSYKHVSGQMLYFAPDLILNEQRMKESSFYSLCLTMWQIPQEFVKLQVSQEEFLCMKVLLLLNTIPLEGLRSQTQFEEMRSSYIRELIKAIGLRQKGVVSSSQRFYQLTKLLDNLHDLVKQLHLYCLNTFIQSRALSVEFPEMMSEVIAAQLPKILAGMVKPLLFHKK
Procedure, shortened: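 PR-UAS-bla HEK 293T cells carrying a UAS-driven beta-lactamase reporter were seeded in medium with 2% charcoal-stripped FBS, preincubated 6 hr at 37C, then exposed to compounds in DMSO for 16 hr; agonism was read by LiveBLAzer B/G FRET fluorescence.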

[5] = biological target: Progesterone receptor (Homo sapiens) (UniProt P06401); assay: qHTS assay to identify small molecule antagonists of the progesterone receptor (PR) signaling pathway (AID 1346795; active = well fitted inhibition curve with a large enough effect in the signal ratio in the repeat runs, not every such curve was filed as active; the % refers to the signal ratio; note: potency is the fitted concentration of half-maximal effect)
Procedure, shortened: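 PR-UAS-bla HEK293T cells carrying a UAS-driven beta-lactamase reporter were plated in medium with 2% charcoal-stripped FBS and rested 6 hr at 37C. Compounds were added with 1 nM R5020 (final) for 16 hr, then FRET substrate loaded 2 hr at room temperature.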

[6] = qHTS assay to identify small molecule antagonists of the progesterone receptor (PR) signaling pathway - cell viability counter screen (AID 1346798); note: series mostly up to about 92 µM; nearly all actives have a fitted effect of over 50% in size
Procedure, shortened: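 PR-UAS-bla HEK293T cells in medium with 2% charcoal-stripped FBS were treated with compounds plus R5020 for 16 hr at 37C. Cell viability was then read by CellTiter-Glo luminescence after 30 min at room temperature in the same wells.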

[7] = qHTS assay to identify small molecule agonists of the progesterone receptor (PR) signaling pathway - cell viability counter screen (AID 1346799; calls by dose curve; note: nearly all actives have a fitted effect of over 45% in size)
Procedure, shortened: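 PR-UAS-bla HEK293T cells, 3,000 per well in medium with 2% charcoal-stripped FBS, were preincubated 6 hr at 37C, then exposed to compounds for 16 hr; viability was read as CellTiter-Glo luminescence after 30 min at room temperature.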

[8] = qHTS assay to identify small molecule antagonists of the TGF-beta/Smad signaling pathway - cell viability counter screen (AID 1346824); note: nearly all actives have a fitted effect of over 50% in size
Procedure, shortened: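 SBE-bla HEK 293T cells, incubated overnight, then compound plus 0.25 ng/mL TGF-beta1 (stock added) for 5 hr at 37 C. Viability was read in the same wells by CellTiter-Glo luminescence after 30 min at room temperature.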

[9] = qHTS assay to identify small molecule agonists of the TGF-beta/Smad signaling pathway (AID 1346859; active = well fitted activation curve with a large enough effect in the signal ratio in the repeat runs, not every such curve was filed as active; the % refers to the signal ratio; note: series mostly up to about 77 µM)
Procedure, shortened: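 HEK 293T cells stably carrying a beta-lactamase reporter driven by the Smad binding element were seeded overnight, exposed to DMSO-dissolved compounds for 5 hr at 37 C, 5% CO2, then loaded with FRET substrate for 2 hr at room temperature.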

[10] = biological target: Thyrotropin-releasing hormone receptor (Homo sapiens) (UniProt P34981); assay: qHTS assay to identify small molecule antagonists of the thyrotropin-releasing hormone receptor (TRHR) signaling pathway (AID 1346877; active = well fitted inhibition curve with a large enough effect in the repeat runs, not every such curve was filed as active; note: series mostly up to about 51 µM)
Thyrotropin-releasing hormone receptor (Homo sapiens), sequence (P34981 whole entry, looked up): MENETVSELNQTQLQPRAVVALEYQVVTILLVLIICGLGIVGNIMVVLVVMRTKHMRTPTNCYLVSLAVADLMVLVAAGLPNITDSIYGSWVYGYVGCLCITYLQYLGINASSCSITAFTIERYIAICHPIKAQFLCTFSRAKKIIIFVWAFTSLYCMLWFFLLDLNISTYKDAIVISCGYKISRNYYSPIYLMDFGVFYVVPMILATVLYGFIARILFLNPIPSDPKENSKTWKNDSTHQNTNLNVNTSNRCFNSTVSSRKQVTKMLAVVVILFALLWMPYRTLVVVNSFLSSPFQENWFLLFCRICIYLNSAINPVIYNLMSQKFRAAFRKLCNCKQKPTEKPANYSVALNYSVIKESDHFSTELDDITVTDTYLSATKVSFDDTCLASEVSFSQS
Procedure, shortened: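 Following an 18 h incubation at 37 °C and a 2 h calcium dye load, TRHR-HEK293 cells were exposed to compound (5 min, room temperature) and challenged with TRH, 1 nM final.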

[11] = biological target: Thyrotropin-releasing hormone receptor (Homo sapiens) (UniProt P34981); assay: qHTS assay to identify small molecule agonists of the thyrotropin-releasing hormone receptor (TRHR) signaling pathway (AID 1346891; calls by dose curve; note: series mostly up to about 58 µM)
Procedure, shortened: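 TRHR-expressing HEK293 cells were plated 18 h at 37 °C/5% CO2, loaded with calcium dye 2 h at 37 °C, then given compound in DMSO; fluorescence was read kinetically for 3 min at 1 s intervals.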

[12] = Human pregnane X receptor (PXR) small molecule agonists, qHTS cell viability counter screen (AID 1346977); note: nearly all actives have a fitted effect of over 50% in size
Procedure, shortened: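 PXR-Luc HepG2 cells in medium with 5% charcoal-stripped FBS were pre-incubated 5hr, then exposed to compounds for 24hr at 37C. Viability was read in the same wells by CellTiter-Fluor fluorescence, reagent added after 23hr with a 1hr incubation.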

[13] = Caspase-3/7 induction in HepG2 cells by small molecules, qHTS assay (AID 1346978); note: nearly all actives have a fitted effect of over 15% in size
Procedure, shortened: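 Wild-type HepG2 cells, 2,000/well, settled 5 hr at 37 C and 5% CO2, then compound-treated for 17 hr; caspase-3/7 activity read by luminescent Caspase-Glo 3/7 after 30 min at room temperature.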

[14] = Caspase-3/7 induction in CHO-K1 cells by small molecules, qHTS cell viability counter screen (AID 1346979); note: nearly all actives have a fitted effect of over 35% in size
Procedure, shortened: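 Wild-type CHO-K1 cells were seeded at 1,500 per well, rested 5hr at 37 C, then exposed to compounds in DMSO. After 16hr, CellTiter-Fluor reagent was added and fluorescence read 1hr later as the viability measure.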

[15] = Caspase-3/7 induction in CHO-K1 cells by small molecules, qHTS assay (AID 1346980); note: nearly all actives have a fitted effect of over 15% in size
Procedure, shortened: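 Wild-type CHO-K1 cells exposed to compounds for 17hr at 37 C, 5% CO2. Caspase-3/7 activity then measured by Caspase-Glo 3/7 luminescence after 30min at room temperature.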

[16] = biological target: Nuclear receptor subfamily 1 group I member 2 (Homo sapiens) (UniProt O75469); assay: Human pregnane X receptor (PXR) small molecule agonists, qHTS assay (AID 1346982); note: nearly all actives have a fitted effect of over 35% in size; note: potency is the fitted concentration of half-maximal effect
Nuclear receptor subfamily 1 group I member 2 (Homo sapiens), sequence (O75469 whole entry, looked up): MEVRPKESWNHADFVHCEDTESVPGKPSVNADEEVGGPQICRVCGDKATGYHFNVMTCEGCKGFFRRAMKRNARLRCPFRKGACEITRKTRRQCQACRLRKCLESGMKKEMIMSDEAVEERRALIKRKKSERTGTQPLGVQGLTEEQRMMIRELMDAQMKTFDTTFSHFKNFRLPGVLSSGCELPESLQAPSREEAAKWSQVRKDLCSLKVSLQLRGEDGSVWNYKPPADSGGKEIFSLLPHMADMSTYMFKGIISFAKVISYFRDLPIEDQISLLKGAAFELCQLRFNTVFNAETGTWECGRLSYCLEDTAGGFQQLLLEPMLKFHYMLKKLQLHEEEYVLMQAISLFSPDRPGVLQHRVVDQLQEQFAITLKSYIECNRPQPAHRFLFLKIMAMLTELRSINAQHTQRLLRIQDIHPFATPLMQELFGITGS
Procedure, shortened: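 Compound-induced hPXR transactivation of a CYP3A4 luciferase reporter was scored in HepG2 PXR-Luc cells over 24 hr at 37 C, 5% CO2, by luminescence.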

[17] = qHTS assay to identify small molecule agonists or antagonists of the thyroid stimulating hormone receptor (TSHR) signaling pathway - wild type cell line counter screen (AID 1259384; calls by dose curve)
Procedure, shortened: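 Wild-type Hek293 cells, 800/well, 18 h at 37C, then compound with Ro20-1724 for 30 min RT. cAMP by HTRF (cAMP-d2/anti-cAMP cryptate), 1 h RT, fluorescence read. 15 concentrations, triplicates.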

[18] = qHTS assay to identify small molecule agonists of the TGF-beta/Smad signaling pathway - cell viability counter screen (AID 1346829); note: top concentration of the series differs between compounds; nearly all actives have a fitted effect of over 45% in size
Procedure, shortened: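 Same-well cytotoxicity: CellTiter-Glo added after the 2 hr room-temperature beta-lactamase substrate step, luminescence measured 30 min later; cells had 5 hr of compound at 37 C.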

[19] = Caspase-3/7 induction in HepG2 cells by small molecules, qHTS cell viability counter screen (AID 1346981); note: series mostly up to about 92 µM; nearly all actives have a fitted effect of over 30% in size
Procedure, shortened: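 Viability determined by CellTiter-Fluor fluorescence in HepG2 wells also used for the luminescent Caspase-Glo 3/7 read. Compounds were present for 16 hr at 37 C, 5% CO2 before reagent addition.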

[20] = biological target: Nuclear receptor subfamily 1 group I member 2 (Rattus norvegicus) (UniProt Q9R1A7); assay: Rat pregnane X receptor (rPXR) activation by small molecules, qHTS assay (AID 1346983); settings: rPXR luciferase reporter cells, One-Glo luminescence, 24 h; max activation: hits give high values; note: nearly all actives have a fitted effect of over 20% in size
Nuclear receptor subfamily 1 group I member 2 (Rattus norvegicus), sequence (Q9R1A7 whole entry, looked up): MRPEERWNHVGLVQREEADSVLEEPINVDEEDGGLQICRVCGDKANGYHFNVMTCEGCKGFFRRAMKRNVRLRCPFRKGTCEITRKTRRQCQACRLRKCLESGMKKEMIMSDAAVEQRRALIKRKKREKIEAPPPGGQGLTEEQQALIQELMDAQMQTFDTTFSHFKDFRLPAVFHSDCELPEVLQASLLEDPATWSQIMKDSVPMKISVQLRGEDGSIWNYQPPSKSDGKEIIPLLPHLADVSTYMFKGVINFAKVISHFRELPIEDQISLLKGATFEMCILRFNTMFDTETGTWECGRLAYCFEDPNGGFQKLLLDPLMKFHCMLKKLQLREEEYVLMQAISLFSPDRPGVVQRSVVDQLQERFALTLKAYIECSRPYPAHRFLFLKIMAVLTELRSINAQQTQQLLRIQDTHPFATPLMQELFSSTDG
Procedure, shortened: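 Cell-based rPXR activation assay: rPXR cells, 2,000 per well, rested 5hr at 37 C, then exposed to compounds in DMSO for 24 hr at 37 C. Luciferase activity read by One-Glo luminescence after 30 min at room temperature.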
% is set by controls: 0 for no effect and ±100 for the full control effect.

CCCCc1ccc(Cl)cc1
inactive: Potency [1] | outcome [2] | outcome [3] | Potency [4] | Potency [5] | outcome [6] | Potency [7] | outcome [8] | outcome [9] | outcome [10] | Potency [11] | outcome [12] | outcome [13] | Potency [14] | outcome [15] | Potency [16]

CCCCC(CC)COC(=O)CC#N (stereo not drawn)
active: Potency [16] 2.73 µM
inactive: Potency [1] | outcome [17] | outcome [3] | Potency [4] | Potency [5] | Potency [7] | outcome [8] | outcome [18] | outcome [9] | outcome [12] | outcome [13] | Potency [14] | outcome [15] | outcome [19]

CCNC(=O)C(C)OC(=O)Nc1ccccc1 (stereo not drawn)
inactive: Potency [1] | outcome [2] | outcome [3] | Potency [4] | Potency [7] | outcome [8] | outcome [9] | outcome [10] | Potency [11] | outcome [12] | outcome [13] | outcome [15] | outcome [19] | Potency [16]

CC(=O)c1ccc2ccc3ccccc3c2c1
active: Potency [5] 9.63 µM | Potency [16] 60.8 µM
inactive: Potency [1] | outcome [17] | outcome [3] | Potency [4] | outcome [8] | outcome [9] | outcome [12] | outcome [13] | outcome [15] | outcome [19]

Cc1ccc(S(=O)(=O)NC(=O)NN2CC3CCCC3C2)cc1 (stereo not drawn)
inactive: Potency [1] | outcome [17] | outcome [3] | Potency [4] | Potency [5] | outcome [6] | Potency [7] | outcome [18] | outcome [9] | outcome [10] | Potency [11] | outcome [12] | outcome [13] | Potency [14] | outcome [15] | outcome [19] | Potency [16] | max activation [20] 1.11%

CCCCN1C(=O)c2ccccc2C1=O
inactive: Potency [1] | outcome [17] | outcome [3] | Potency [4] | Potency [7] | outcome [8] | outcome [18] | outcome [9] | outcome [10] | Potency [11] | outcome [12] | outcome [13] | Potency [14] | outcome [15] | outcome [19] | Potency [16]

CCCCCCCCCCCCCCCCN(C)C
inactive: activation [1] 0.651% [at 8.39 µM] | activity change, negative = inhibition [2] 1.02% [at 8.39 µM] | activity change, negative = cytotoxicity [3] 0.513% [at 8.39 µM] | activity change, negative = cytotoxicity [6] -0.0264% [at 8.39 µM] | activity change, negative = cytotoxicity [7] -6.19% [at 8.39 µM] | viability change, negative = cytotoxic [8] 3.18% [at 6.97 µM] | activity change, negative = cytotoxicity [18] 16.2% [at 6.97 µM] | activation [9] 0.329% [at 6.97 µM] | activity change, negative = cytotoxicity [12] 1.81% [at 8.39 µM] | caspase activation [13] 0.737% [at 8.39 µM] | activity change, negative = cytotoxicity [14] -2.77% [at 8.39 µM] | caspase-3/7 activation [15] -0.483% [at 8.39 µM] | activity change, negative = cytotoxicity [19] -1.8% [at 8.39 µM]

Clc1ccc2c(c1)Nc1ccccc1S2
inactive: Potency [1] | outcome [17] | outcome [6] | Potency [7] | outcome [8] | outcome [18] | outcome [9] | outcome [12] | Potency [14] | outcome [15] | outcome [19]
active: Potency [5] 7.5 µM | Potency [16] 33.5 µM

COc1cc(S(N)(=O)=O)cc(C(=O)O)c1OC
inactive: Potency [1] | outcome [17] | outcome [3] | outcome [6] | Potency [7] | outcome [8] | outcome [18] | outcome [9] | outcome [10] | Potency [11] | outcome [12] | outcome [13] | Potency [14] | outcome [15] | outcome [19] | Potency [16]

C=CCCCCCCCCOC(C)=O
inactive: Potency [1] | outcome [3] | Potency [4] | Potency [5] | outcome [6] | Potency [7] | outcome [8] | outcome [18] | outcome [9] | outcome [10] | Potency [11] | outcome [12] | outcome [13] | Potency [14] | outcome [15] | outcome [19] | Potency [16]

C=CCOC(=O)CCCCCCCC
inactive: Potency [1] | outcome [3] | Potency [4] | Potency [5] | outcome [6] | Potency [7] | outcome [8] | outcome [9] | outcome [12] | outcome [13] | Potency [14] | outcome [15] | outcome [19] | Potency [16]

CCOC(=O)CN1CCCC1=O
inactive: Potency [1] | outcome [3] | Potency [4] | Potency [5] | outcome [6] | outcome [8] | outcome [18] | outcome [9] | outcome [10] | Potency [11] | outcome [12] | Potency [14] | outcome [15] | outcome [19] | Potency [16]

C[Si](C)(C)O[Si](O)(O)O
inactive: Potency [1] | outcome [3] | Potency [4] | Potency [7] | outcome [8] | outcome [18] | outcome [10] | Potency [11] | outcome [12] | outcome [13] | Potency [14] | outcome [15] | outcome [19] | Potency [16]

CCCCCCC(O)CO (stereo not drawn)
inactive: Potency [1] | outcome [3] | Potency [4] | Potency [5] | outcome [6] | Potency [7] | outcome [8] | outcome [18] | outcome [10] | Potency [11] | outcome [12] | Potency [14] | outcome [15] | outcome [19] | Potency [16]

Nc1ccc(C(=O)NCC(=O)O)cc1
inactive: Potency [1] | outcome [3] | Potency [4] | Potency [5] | outcome [6] | Potency [7] | outcome [8] | outcome [18] | outcome [12] | outcome [13] | Potency [14] | outcome [15] | outcome [19] | Potency [16] | max activation [20] -2.15%
